Bioassay records as filed in PubChem.
miR-21 act = qHTS Assay for Modulators of miRNAs and/orActivators of miR-21 | Potency, µM (doses to about 38.3 µM), without a hit: top-dose activity change, positive = activation, most hits filed as activators | AID 2288, 2010 | 340,000 tested, under 10 active | HeLa miR-21 FLuc reporter, luciferase, 48 h;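 also: % of control where 0% means no effect; miR-21 action dims this reporter so a rising signal means less miR-21 action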
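HeLa cells stably expressing CMV-driven firefly luciferase with a downstream miR-21 binding sequence, endogenously expressing miR-21, were treated with titrations (up to about 40uM final) for 48 hours at 37 degree Celsius. Luciferase luminescence was read after lysis.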
p53 reactivator = qHTS assay for re-activators of p53 using a Luc reporter. H1299 p53-A138V BP100-luciferase reporter, luminescence, 24 h. Potency, µM (highest dose often 92.2 µM), inactives show top-dose activity change, positive = activation, actives largely listed as activators. hit rate 0.063% among 320,000. AID 504706, 2011; also: potency is read from the fitted curve at half-maximal effect; % of control where 0% means no effect; nearly all actives have a fitted effect of over 45% in size
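H1299 (p53-null), stable ts p53-A138V + BP100-Luc; 1000 cells/well, Opti-MEM/10% FBS; cpd 4 pt, 1:5; 24 h, 37 deg C, 5% CO2; detection reagent 10 min RT; luminescence.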
Apoferritin bind = qHTS Assay for Identification of Novel General Anesthetics. Ferritin light chain (Equus caballus), P02791. apoferritin/1-aminoanthracene competitive binding, fluorescence. Potency, µM (doses to about 77.5 µM), for inactives: at the top dose activity change, negative = displacement, actives largely listed as inhibitors. hit rate 0.074% among 350,000; also: potency is read from the fitted curve at half-maximal effect; % is scaled to controls: 0 for no effect and ±100 for the full control effect; nearly all actives have a fitted effect of over 20% in size
Target sequence (P02791 2-175 limits assumed): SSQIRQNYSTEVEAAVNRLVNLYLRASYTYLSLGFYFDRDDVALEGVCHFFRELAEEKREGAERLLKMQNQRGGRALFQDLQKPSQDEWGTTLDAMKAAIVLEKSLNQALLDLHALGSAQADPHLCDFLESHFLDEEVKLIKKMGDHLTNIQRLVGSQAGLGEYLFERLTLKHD
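Horse-spleen apoferritin (10 uM) in 50% saturated 1-aminoanthracene in PBS was incubated 10 min at room temperature with compound. Fluorescence (ex 380, em 535 nm) was normalized to free and bound 1-AMA, with concentration-response fitted by a four-parameter Hill equation.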
BRCA1 expr up = qHTS Assay to Identify Small Molecule Activators of BRCA1 Expression. MCF7-BRCA1-FFLuc reporter, luminescence, 48 h; response scale: scaled: vehicle 0%, 10 µM genistein 100%. Potency, µM (highest dose often 46.1 µM), without a hit: top-dose activation, actives largely listed as activators. hit rate 1.1% among 380,000. AID 624202, 2012; also: potency is read from the fitted curve at half-maximal effect; nearly all actives have a fitted effect of over 80% in size
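MCF7-BRCA1-FFLuc cells, 2000/well in phenol-red-free MEM, attached 2 h then treated 48 h at 37 C. Luciferase luminescence read 15 min after reagent; normalized to genistein maximum activation (10microM) and DMSO, concentration-response fitted.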
The depositor's hits bear a star; ? = inconclusive; nt = no result shown; [ ] = another dose, or the depositor's remark. Shown are actives, neighbours in structure and some others; about 1.1% of the full set was active somewhere. Calls follow the shape of the dose curve; as a rule, active = well fitted curve in the direction sought with a large enough effect; inconclusive = small, poorly fitted or top-dose-only effect, or another doubt; inactive = no such curve, though single readings can be large; an effect the other way counts as inactive or inconclusive.

SMILES	miR-21 act	p53 reactivator	Apoferritin bind	BRCA1 expr up
Fc1ccc(-c2cn3cc(Cc4ccc(Cl)cc4)sc3n2)cc1	-27%	nt	57%	4.5µM*
Cc1ccc(/C=N/n2nnnc2N)cc1	nt	nt	nt	6.3µM*
CCC(C)(C)NC(=O)CCCSc1nc2ccccc2s1	-39%	3%	-8%	3.5µM*
COc1ccc(/C=C2\OC(=O)c3c(OC)cccc32)cc1OC	-81%	7%	730%	10µM*
Cc1cc(C)nc(N/N=C/c2ccccc2)n1	-52%	10%	-11%	93%
O=C(CNC(=O)c1ccccc1F)N/N=C/c1cccs1	-47%	15%	-15%	10µM*
O=[N+]([O-])c1cc(C(F)(F)F)ccc1NCCc1c[nH]c2ccc(O)cc12	-15%	3%	?	-20%
c1ccn2cc(CSc3nnc4ccccn34)nc2c1	-22%	?	-6%	?
CCOC(=O)c1c(S(=O)(=O)NCC(=O)N2CCN(c3cccc(OC)c3)CC2)c(C)n(C)c1C	-1%	8%	-7%	4%
CN(N=Nc1cccc([N+](=O)[O-])c1)c1ccccc1	-52%	?	-10%	83%
c1ccc(CCNc2nc(-c3cccnc3)cs2)cc1	-47%	?	-3%	8.9µM*
Cc1cccc(Nc2ccc([N+](=O)[O-])cn2)c1	-47%	?	?	11µM*
N#Cc1ccc2sn(-c3ccccc3)c(=O)c2c1	nt	nt	nt	11µM*
CNc1nc(-c2ccc3c(c2)CCN3C(=O)c2ccccc2C)cs1	-69%	11%	-8%	2µM*
O=C(NCc1cccs1)c1cc(-c2cccc(Cl)c2)on1	-28%	?	-14%	57%
CCOC(=O)c1nnc2cc(-c3ccccc3)nn2c1C	-44%	15%	-12%	6.3µM*
O=C(Nc1nnc(C2CCCO2)s1)c1ccc(Br)cc1 (stereo unspecified)	-42%	14%	-1%	11µM*
Cc1ccc(CONC(=O)c2ccc(Cl)cc2)cc1	nt	?	nt	8.9µM*
CCOc1ccc(Nc2cc(C)c3ccccc3n2)cc1	-66%	18%	10%	10µM*
CC(=O)NCCc1nc2cc(NC(=O)c3cccc([N+](=O)[O-])c3)ccc2n1C	-37%	19%	-5%	5.6µM*
CC(=O)Nc1ccc2nc(-c3cccs3)[nH]c2c1	-85%	?	-5%	6.3µM*
CCCCCN(C(=O)COC(=O)c1ccc(C)cc1)c1c(N)n(CCCC)c(=O)[nH]c1=O	nt	-2%	nt	-27%
N#Cc1cc2c(nc1SCc1ccncc1)CCC2	-46%	?	-7%	11µM*
O=c1c(-c2ccc(O)cc2)coc2cc(OC3OC(CO)C(O)C(O)C3O)ccc12 (stereo unspecified)	-32%	?	-2%	6.3µM*
O=[N+]([O-])c1cc(C(F)(F)F)ccc1NCCc1c[nH]c2ccccc12	-13%	40µM*	-15%	-26%
SMILES	miR-21 act	p53 reactivator	Apoferritin bind	BRCA1 expr up
CNc1cncc(-c2ccc(O)cc2C)n1	nt	nt	nt	-10%
O=[N+]([O-])c1ccccc1S(=O)(=O)NCCC1=CCCCC1	-12%	11%	10µM*	3%
Cc1ccc(C(=O)Nc2ccc(N3CCOCC3)cc2)cc1	-45%	?	-16%	8.9µM*
O=Cc1cccn1Cc1ccc(Cl)cc1Cl	-7%	-2%	14µM*	2%
Cc1c(-c2ccccc2)n[nH]c1C(=O)NN	-38%	7%	-21%	?
C=CCN1CCN(C(=O)CSc2ccccc2)CC1	-38%	nt	-3%	11µM*
O=C(N/N=C/c1ccc(-n2ccnc2)cc1)c1cccs1	-47%	22%	-5%	11µM*
CC(=O)c1cccc(OCc2cc(C(=O)N3C[C@H]4CC[C@H]3C4)no2)c1	-61%	?	?	?
COc1ccc2cc(C(=O)c3ccccc3)c(=O)oc2c1	-48%	?	-14%	74%
CCN(CC)C(=S)SCC(=O)c1c(C)[nH]c2ccccc12	-34%	17%	-12%	5%
CCOC(=O)C(C#N)C(=N)C1C(=O)OC2CCCCC21 (stereo unspecified)	nt	nt	nt	-11%
O=c1[nH]c(SCc2ccc(OC(F)(F)F)cc2)nc2c1CCC2	nt	nt	nt	4%
COC(=O)c1ccc(/C=C/c2ccc3cccc(OC)c3n2)cc1	-9%	-1%	4%	-15%
Cc1cc(C)c(NC(=O)C2CCN(C(=O)N3CCOc4ccccc43)CC2)c(C)c1	-13%	nt	?	nt
O=C(OCc1cc(=O)n2ccsc2n1)c1ccc(O)cc1O	nt	?	nt	11µM*
Cc1noc(-c2ccccc2OCC(=O)Nc2cccc([N+](=O)[O-])c2)n1	?	nt	?	-14%
CCN(CC)c1ccc(Nc2nc(-c3cccnc3)cs2)cc1	-50%	12%	-6%	4µM*
CCCC(=O)Nc1ccc(C(=O)COC(=O)C2CC2)cc1	nt	?	nt	10µM*
Cc1cccc(NC(=O)c2oc3ccc(S(=O)(=O)N(C)C4CCCCC4)cc3c2C)c1C	15%	nt	-6%	nt
CC(=O)c1cc2c(=O)c3cc(C)ccc3oc2nc1C	-43%	26%	-2%	11µM*
COc1ccc(/C=N/Nc2ncccc2[N+](=O)[O-])c(OC)c1	-22%	?	?	14µM*
Cc1ccc(-c2csc(NC(=O)CSc3nc(C)cs3)n2)cc1	-37%	?	51%	11µM*
c1ccn2cc(CSC3=NCCS3)nc2c1	-51%	?	-11%	6.3µM*
CC1CCN(S(=O)(=O)c2ccc3c(c2)CCN3C(=O)Nc2cccc(Br)c2)CC1	4%	nt	5%	nt
CN(N=Nc1ccc([N+](=O)[O-])cc1)c1ccccc1	-69%	?	4%	3.5µM*
SMILES	miR-21 act	p53 reactivator	Apoferritin bind	BRCA1 expr up
C/C(=N\NC(=O)c1c(Br)cnn1C)c1ccc(NC(=O)c2ccc(F)cc2)cc1	-28%	26%	-2%	7.9µM*
CCOC(=O)c1c(C)oc2nc(C)nc(NCc3cccc(Cl)c3)c12	2%	nt	-8%	nt
O=C(NC1CCCCC1)c1cc(-c2ccccc2O)on1	-73%	?	1%	2µM*
COc1ccc2cc(CCNC(=O)c3cccs3)c(=O)[nH]c2c1	-56%	?	-1%	2.8µM*
COc1ccc(/C=N/Nc2ncc(-c3ccccc3)cn2)c(OC)c1	-11%	-2%	1%	1%
O=C(NCC(=O)N1CCN(Cc2ccccc2)CC1)c1cccs1	nt	29%	nt	10µM*
O=C(/C=C/c1cccc2ccccc12)N1CCOCC1	-71%	9%	-2%	10µM*
Cc1ccccc1SCC(=O)OCC(=O)Nc1sccc1C(N)=O	-1%	?	-14%	0%
CCN(C)C1CN(Cc2cn(Cc3ccccc3)nn2)S(=O)(=O)C1 (stereo unspecified)	nt	nt	nt	9%
O=C(NCCC1CCCC1)c1cccs1	-48%	nt	?	11µM*
